Compound activity (PubChem BioAssay)
3T3 cytotox = NIH 3T3 cell cytotoxicity | NIH 3T3 viability, CellTiter-Glo ATP luminescence, 48-72 h | Potency, µM (top dose mostly 96.7 µM), for inactives: at the highest dose activity change, negative = cytotoxicity, most hits filed as inhibitors | hit rate 4.3% among 94,000 | AID 1345082; also: nearly all actives have a fitted effect of over 55% in size
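Cytotoxicity is measured as loss of cellular ATP: NIH 3T3 cells (400/well) are exposed to compound for 48 or 72 hr at 37 °C, then CellTiter-Glo luminescence is imaged after 10 min at room temperature.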
hNpr1 antagonist = blocks ANP-stimulated signaling of human Npr1 receptor; P16066; HEK293 hNpr1 GloSensor cGMP, ANP-stimulated luminescence; Potency, µM (top dose mostly 46.3 µM), without a hit: at the top dose activity change, negative = inhibition, hits mostly inhibitors; hit rate 1.6% among 76,000; calls by dose curve; also: nearly all actives have a fitted effect of over 60% in size
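HEK293 cells stably expressing human Npr1 and cGMP GloSensor pGS-40F, loaded 2 h with 2% GloSensor reagent, given compound 30 min at room temperature. Luminescence read before and 20 min after 0.1 nM hNppA.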
HEK cytotox = cytotoxic compounds in HEK 293 cells | HEK 293 viability, ATP luminescence (CellTiter-Glo), 48-72 h | Potency, µM (highest dose often 115 µM), for inactives: at the top dose activity change, negative = cytotoxicity, usual class: inhibitors | hit rate 6.6% among 94,000 | AID 1345083; also: nearly all actives have a fitted effect of over 60% in size
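250 HEK 293 cells/well; compound by pintool; incubated 48 or 72 hr at 37 degree Celsius; CellTiter-Glo added, 10 min RT, luminescence imaged.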
GPT2 inhibitor = GPT2 alanine aminotransferase inhibition. hit rate 0.25% among 100,000. Q8TD30. Potency, µM (highest dose often 57.7 µM), inactives show at the top dose activity change, negative = inhibition, hits mostly inhibitors. Recombinant GPT2, coupled pyruvate oxidase/HRP Amplex Red fluorescence; also: nearly all actives have a fitted effect of over 60% in size
Target sequence (Q8TD30 whole entry, looked up): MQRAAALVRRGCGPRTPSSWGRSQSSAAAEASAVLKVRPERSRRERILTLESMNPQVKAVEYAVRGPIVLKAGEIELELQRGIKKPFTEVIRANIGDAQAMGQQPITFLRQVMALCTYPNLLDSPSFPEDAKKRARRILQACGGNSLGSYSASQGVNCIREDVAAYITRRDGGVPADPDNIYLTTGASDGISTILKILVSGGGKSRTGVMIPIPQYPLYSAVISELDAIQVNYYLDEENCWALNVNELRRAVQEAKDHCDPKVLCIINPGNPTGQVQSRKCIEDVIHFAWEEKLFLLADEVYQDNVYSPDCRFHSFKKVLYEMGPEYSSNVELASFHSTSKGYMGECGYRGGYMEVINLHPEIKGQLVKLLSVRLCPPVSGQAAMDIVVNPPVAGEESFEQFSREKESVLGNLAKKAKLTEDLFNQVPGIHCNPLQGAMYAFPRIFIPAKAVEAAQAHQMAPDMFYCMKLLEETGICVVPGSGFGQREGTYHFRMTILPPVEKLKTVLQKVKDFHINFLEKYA
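Inhibition is scored from Amplex Red fluorescence generated when pyruvate oxidase and HRP act on pyruvate released by GPT2. Reactions contain 10ng/uL enzyme, 250uM a-KG and 2mM L-alanine and run 30 min at room temperature.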
FLuc inh = inhibitors of firefly (Photinus pyralis) luciferase; P08659; purified P. pyralis luciferase, luminescence, biochemical; Potency, µM (top dose mostly 115 µM), hits mostly inhibitors; hit rate 2.5% among 76,000; AID 1347043; also: nearly all actives have a fitted effect of over 65% in size
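FLuc 10nM, D-luciferin 10uM, ATP 10uM, Mg acetate 10mM, Tris acetate pH 7.5, Tween/BSA; cpd qHTS; enzyme added last; CCD luminescence.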
The depositor's hits bear a star; i = inactive; ? = inconclusive; . = not tested or not shown; ! = not active in a repeat; [ ] = remark or other dose. A selection: hits, their analogues and other compounds. The true share with any hit is near 10%. Unless noted, calls follow the shape of the dose curve; as a rule, active = well fitted curve in the direction sought with a large enough effect; inconclusive = small, poorly fitted or top-dose-only effect, or another doubt; inactive = no such curve, though single readings can be large; an effect the other way counts as inactive or inconclusive. % is scaled to controls: 0 for no effect and ±100 for the full control effect; potency is read from the fitted curve at half-maximal effect.

SMILES	3T3 cytotox	hNpr1 antagonist	HEK cytotox	GPT2 inhibitor	FLuc inh
COc1ccc(CN2C(=O)CO[C@H]3CN(C4CCC4)C[C@H]32)cc1	-21.2%[138 µM]	-13.8%[70.6 µM]	?	i	i
CN(CC#N)C(=O)c1cc(-c2ccccc2C(F)(F)F)nc2c1cnn2C	-25.3%	.	-3.0%	.	.
O=C(NCC1CCCCC1)c1cc(-c2ccc(F)cc2)c2nncn2n1	6.31µM*	.	?	i	.
Cc1nc2c(c(-c3ccc(Cl)cc3)n1)CCN([S+](C)(=O)[O-])CC2	-27.8%	2.2%	-1.5%	3.6%	i
O=C(C1CCCC1)N1CC2(CCN(CC3CC3)C2)Cc2ccccc21 (centres undefined)	44.7µM*	.	25.1µM*	?	.
C/C=C(\C)CN1CCCC(C(=O)Nc2ccccc2-c2ccc(OC)cc2)C1 (centres undefined)	-16.5%	-3.6%	?	-5.1%	i
Cc1cc(CNC(=O)c2cc(-c3ccc(CO)cc3)cc3c2OCCN3C)no1	?	1.0%[70.6 µM]	?	-1.6%[88.5 µM]	i
COc1ccccc1C(=O)Nc1ccc2c(c1)CN(Cc1ccc(F)cc1)C(=O)C(C)O2 (centres undefined)	?	-23.1%	35.5µM*	i	i
O=C(Cc1cccc(Cl)c1)N1CCCC(C(=O)N2CCC(N3Cc4cccn4C3=O)CC2)C1 (centres undefined)	-22.9%	.	-19.9%	i	.
COc1ccc(S(=O)(=O)Nc2cccnc2Nc2ccc(O)cc2)cc1	.	.	.	21.7µM*!	.
COc1ccc(F)cc1-c1ccc(CN2CCC(NC(=O)c3ccc(NC(C)=O)cc3)C2)cc1 (centres undefined)	20µM*	.	?	.	.
COCc1ccc2c(c1)c(OC(C)(C)C(=O)NCc1ccncc1)nn2Cc1ccccc1	28.2µM*	3.5%	-27.8%	-2.5%	i
CC(C)NC(=O)CCC1CCN(C(=O)c2ccccc2F)CC1	i	0.2%	2.3%	-21.2%	39.8µM*
COc1cccc(CC(=O)N2CCC3(CC2)OC(=O)N(Cc2csc(C)n2)C3(C)c2ccccc2)c1 (centres undefined)	7.08µM*	-9.9%	-40.1%	0.3%	i
COC(=O)[C@@H]1Cc2c([nH]c3ccccc23)[C@H]2C[C@@H](NCCCn3ccnc3)C[C@@H](c3ccccc3)N21	20µM*	-2.3%	?	i	i
Cc1cnc(C2CCN(S(=O)(=O)c3ccc4c(c3)CCC4)C2)n1C(C)C (centres undefined)	-13.7%	-3.8%	?	3.6%	i
COc1ccccc1CNC[C@H]1Cn2cc(-c3ccccc3OC)nc2CO1	79.4µM*	-1.4%[70.6 µM]	112µM*	1.2%[88.5 µM]	i
CC(C)c1ccc(CN2CCCC3(CCN(C(=O)c4ccnn4C)C3)C2)cc1 (centres undefined)	-26.8%	-14.9%	39.8µM*	i	i
O=C(NCc1ccccc1)c1ccc2nnc(-c3cc[nH]c3)n2c1	-28.4%[138 µM]	.	?	1.4%[88.5 µM]	.
Cc1nnc(-c2cc(-c3cnn(C)c3)ccn2)n1-c1ccccc1	89.1µM*	2.5%[70.6 µM]	?	-5.5%[88.5 µM]	i
COC(=O)CNC(=O)C1CCN(C(=O)c2ccc(-c3cncnc3)cc2)CC1	0.0%	.	-0.5%	.	.
O=C(c1ccccc1)N1CCN(c2ccnc3ccnn23)CC1	-16.6%[138 µM]	.	-3.5%[172 µM]	i	.
CN(Cc1ccc(F)cc1)Cc1cccnc1	-16.1%[174 µM]	4.9%[70.6 µM]	-15.4%[230 µM]	i	i
CCCN1CCC2(CCN([S+](=O)([O-])c3cccc(OC)c3)CC2)Oc2ccccc21	?	0.0%	?	i	i
O=C1N(CCc2ccccc2)c2ccccc2C12CCN([S+](=O)([O-])c1cccc(C(F)(F)F)c1)C2 (centres undefined)	?	20.3%	?	-2.1%	i
SMILES	3T3 cytotox	hNpr1 antagonist	HEK cytotox	GPT2 inhibitor	FLuc inh
O=C(NC1CCN(Cc2cccc(-c3cccs3)c2)CC1)c1ccccc1Cl	?	.	?	-9.3%	.
CCCCCC(=O)N[C@H]1C[C@@H](Cc2cc(COc3ccccc3)on2)C1(C)C	39.8µM*	?	?	-45.7%[88.5 µM]	i
CS(=O)(=O)c1ccc(CN2C[C@H](O)C[C@H]2c2nc(-c3ccc(F)cc3)no2)cc1	-11.9%[138 µM]	-3.2%[70.6 µM]	-24.9%[172 µM]	4.3%[88.5 µM]	44.7µM*
O=C(NCC1CC1)c1nc2c(o1)CCN(CCCc1ccccc1)CC2	-20.3%[138 µM]	3.5%[70.6 µM]	?	i	?
CCN1c2cc(C(=O)Nc3ccc(OC(F)(F)F)cc3)ccc2C(=O)N2CCCCCC21 (centres undefined)	25.1µM*	-23.9%	31.6µM*	-16.5%	i
COc1ccc(NC(=O)N2CCC3(CC2)CC(OCC2CC2)CCO3)cc1 (centres undefined)	-20.9%	0.2%	-13.2%	2.2%	i
CCOc1ccccc1NC(=O)Cn1c(-c2ccccc2)nc(C)c(CCO)c1=O	-3.3%	-11.4%	-25.7%	i	i
COc1ccccc1-c1cccc(C(=O)N2CCN(C(=O)C3CC3)CC2)c1	?	.	?	i	.
NC(=O)[C@@H]1CN(Cc2ccccn2)C[C@H]1COc1ccccc1	?	3.8%	-16.4%	?	i
C=CCn1cc2c3c(cccc31)[C@H](CC(C)C)N[C@H](C(=O)NCCN1CCOCC1)C2	?	-1.0%[70.6 µM]	89.1µM*	i	i
COc1ccccc1-c1ccc2c(n1)CN(Cc1ccccc1C)C(=O)CO2	-16.7%[138 µM]	-10.0%[70.6 µM]	?	-6.4%[88.5 µM]	i
F[C@@H]1CN(C2CCC2)C[C@@H]1OCc1nc2ccccc2o1	-18.5%[174 µM]	-7.5%[70.6 µM]	-24.5%[230 µM]	1.0%[88.5 µM]	79.4µM*
c1ccc(CN2CCC(Oc3cnc4c(ccn4-c4cncnc4)c3)CC2)cc1	?	-3.5%[70.6 µM]	100µM*	-10.3%[88.5 µM]	i
COc1ccc(CNC(=O)c2cc(-c3ccc(F)cc3)nc3c2cnn3C)cc1	39.8µM*	.	44.7µM*	.	.
C#CCNC(=O)c1nc(-c2cccc(C(F)(F)F)c2)c2ccccn12	?	-23.7%[70.6 µM]	50.1µM*	?	i
CCOc1ccc(CC(=O)N2CCCN(c3cc(-c4ccc(OC)cc4)[nH]n3)CC2)cc1OCC	-14.0%	-16.9%	?	?	i
COc1ncccc1-c1cnc2[nH]cc(CC(=O)N3CCOCC3)c2c1	?	?	?	i	i
Cc1nc(CC(=O)NC2CCCc3c2cnn3-c2ccc(C(C)(C)C)cc2)cs1 (centres undefined)	?	?	?	0.2%	?
CCOc1ccccc1NC(=O)CC1CCCN(c2cnn(CC3CC3)c(=O)c2)C1 (centres undefined)	35.5µM*	0.0%	?	-2.2%	i
N#Cc1cc([N+](=O)[O-])c2sc(C(N)=O)[n+]([O-])c2c1	.	.	.	12.6µM*	.
CCOc1cccc(CNC(=O)c2c(OC)cc(=O)n3c2CCCC3)c1	-7.9%	3.9%	-5.0%	1.0%	i
OC[C@H]1CCN(Cc2ccc(-c3cccc(Cl)c3Cl)o2)C[C@@H]1O	-19.7%	10µM*	?	4.7%	?
